The panel holds about 83,000 compounds, 20% with a hit somewhere; the sample as a whole holds those more often.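 48-hour exposure, single concentration, 96-well plates; percent growth endpoint where 0 means no net growth. Active: below 10.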 Values without a mark were called inactive. Calls of active or inactive are those of the source.
system: HL-60(TB) leukemia; assay: NCI-60 one-dose screen, 48 h (100 = growth as untreated, 0 = no growth, -100 = all killed); conditions: 10 µM unless noted

Row | SMILES | growth
1 | CCCCC(CCc1ccccn1)C(=O)c1ccccc1 (stereo not given) | 110%
2 | O=C(OC12CC3CC(CC(C3)C1)C2)c1ccc(NCc2cc(O)ccc2O)cc1 | -52.6% (active)
3 | COc1ccc(-c2cc(=O)c3c(OC)c4ccoc4c(/C=C/C=O)c3o2)cc1 | -3.36% (active)
4 | CNC(=O)c1cc(Oc2cccc3nc(Nc4ccc(Cl)c(F)c4)ccc23)ccn1 | 95%
5 | Cc1ccc(C(=O)Nc2cccc(C#Cc3cccc4[nH]nc(N)c34)c2)cc1C(F)(F)F | 19.2%
6 | CCNC(=O)Oc1ccc(/C(=C(/CC)Cc2ccccc2)c2ccc(OCCN3CCOCC3)cc2)cc1 | 5.28% (active)
7 | CC(C)(C)CC(C)(C)Nc1c(-c2ccc(-c3ccccc3)cc2)nc2cnccn12 | 92.9%
8 | CC(=O)O[C@H]1CC[C@]2(C)[C@H]3CC[C@@H]4[C@H]5[C@H](C(C)C)CC[C@]5(C(=O)OCC(CO)(CO)N=C(N)N)CC[C@@]4(C)[C@]3(C)CC[C@H]2C1(C)C | -24.7% (active)
9 | C=CC1CN2CCC1CC2C(O)c1ccnc2ccc(OC)cc12 (stereo not given) | 103%
10 | Cn1ccnc1C(=O)/C=C/c1ccc(C(=O)Nc2ccc(Cl)cc2)cc1 | -16.9% (active)
11 | COc1cccc(/C=N/NC(=O)c2ccccc2Nc2ccnc(C(F)(F)F)c2)c1O | 34.8%
12 | NCCCN | 98.8%
13 | COc1cnc2c(c1)C(=O)c1c-2n(CCCN2CCC(O)CC2)c(=O)c2cc(F)ccc12 | -8.3% (active)
14 | CN(C)C1CCC(NC2=CC(=O)C=CC2=O)CC1 (stereo not given) | 114%
15 | OCCNCCNC(Cc1ccc(Cl)cc1)c1ccccc1 (stereo not given) | 76.4%
16 | C=CCSc1nnc(-c2ccc(C(C)(C)C)cc2)n1-c1cccc(C(F)(F)F)c1 | 5.96% (active)
17 | CCCCc1n(Cc2ccc3ccccc3n2)cc[n+]1Cc1ccc2ccccc2c1 | -46.1% (active)
18 | COc1cc(-c2nn(-c3cccc(NC(=O)NCCNC(=O)c4cccc(C(F)(F)F)c4)c3)cc2-c2ccncc2)ccc1Cl | 16.8%
19 | COc1ncc2cc1NS(=O)(=O)c1cccc(c1)C(=O)NCC1=CC=C(S1)c1ncnc3c1SC2=C3C | -10.8% (active)
20 | O=C1c2c(c3c4cc(F)ccc4oc3c3[nH]c4ccccc4c23)C(=O)N1O | 41.8%

Row | SMILES | growth
21 | NC(=S)N/N=C/c1ccc(OC(=O)COc2cc(Cl)c(Cl)cc2Cl)cn1 | 47.1%
22 | Cc1ccc(-c2nn(CC(=O)N3CCOCC3)c(N)c2C#N)cc1 | 103%
23 | CCc1oc2ccccc2c1C(=O)c1cc(Br)c(O)c(Br)c1 | 53%
24 | CO[C@@H](C(=O)N1Cc2[nH]nc(NC(=O)c3ccc(N4CCN(C)CC4)cc3)c2C1)c1ccccc1 | 16.8%
25 | COc1cc(C2CC(c3ccc(C)cc3)=NN2C=O)ccc1OCCN(C)C (stereo not given) | 95.3%
26 | CCc1ccc(Cc2cnc(NC(=O)c3cc(C)oc3C)s2)cc1 | -21.3% (active)
27 | Nc1nc(Cl)c2c(C(F)(F)F)cn(CC3CCNCC3)c2n1 | 25.5%
28 | CS(=O)(=O)c1nccc(-c2c(-c3cccc(OCCN4CCOCC4)c3)nc3sccn23)n1 | 66.4%
29 | O=C(CSc1nc2ccccc2[nH]1)Nc1ccc(-c2nc3ccccc3s2)c(Cl)c1 | 62%
30 | FC(F)(F)Oc1ccc2nc3nc4ccc[nH]c4cc3c2c1 | 73.4%
31 | CCOC(OCC)c1cnc2nc(NC(C)=O)[nH]c(=O)c2n1 | 123%
32 | CCCCCCCCn1ccc2cc(NC(=O)Cn3cc(CN4CCOCC4)nn3)ccc21 | 97.4%
33 | O=C(CN1C(=O)NC2NC(=O)NC21)N/N=C/c1cccc([N+](=O)[O-])c1 (stereo not given) | 99.1%
34 | Cn1c(=O)c2c(-c3ccccc3F)n(-c3ccc4c(c3)OCO4)cc2n(C)c1=O | 90.2%
35 | O=C1/C(=C/N2N=C(c3ccc(Cl)cc3)CC2c2ccccc2O)SC(=S)N1c1cccc(C(F)(F)F)c1 (stereo not given) | 52.2%
36 | Oc1c(C(Nc2ccccc2Br)c2ccccc2)ccc2cccnc12 (stereo not given) | -17.8% (active)
37 | NC(=O)c1ccc2c(c1)OCO2 | 103%
38 | O=C(CCCCCCCn1cc(-c2cccnc2)nn1)Nc1ccccc1-c1ccccc1 | 45.7%
39 | Cc1cc(Cl)ccc1NC(=O)/C(Cl)=C1/Sc2ccccc2NC1=O | 93.1%
40 | O=C(O)c1ccccc1Oc1cc(-c2ccco2)nc(OCCBr)n1 | 100%

— PubChem BioAssay (NCI)
